PubChem BioAssay (NCI)
This is part of a sample that, as a whole, favours compounds with a hit. Of some 79,000 tested, about 15% had one in any assay. Cut-off read from the data, not from the text of the source: active = growth inhibition above about 70%; inactive = the rest.

Assays:
[1] = NCI Yeast Anticancer Drug Screen. Data for the rad50 strain (AID 155);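 note: 0% = growth of vehicle-only cultures of the same strain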; settings: S. cerevisiae rad50 strain growth inhibition; at 50.0 µM; active compounds read high
Outline: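 Inhibition values express reduced yeast growth in compound-treated cultures relative to vehicle-treated controls.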

[2] = NCI Yeast Anticancer Drug Screen. Data for the mec2-1 strain (AID 157); settings: S. cerevisiae mec2-1 strain, at 50.0 µM, active compounds read high
Outline: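 Compounds were applied to mec2-1 yeast cells. Their growth was then compared with that of vehicle-treated cultures to give growth inhibition.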

[3] = NCI Yeast Anticancer Drug Screen. Data for the sgs1 mgt1 strain (AID 161);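 note: 0% = growth of cultures given vehicle only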; settings: S. cerevisiae sgs1 mgt1 strain, at 50.0 µM, active compounds read high
Outline: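 Percent growth inhibition was derived by comparing compound-exposed mutant yeast with vehicle-exposed cultures. The strain carries alterations in DNA damage repair.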

[4] = NCI Yeast Anticancer Drug Screen. Data for the cln2 rad14 strain (AID 165);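 note: 0% = growth equal to vehicle treated cultures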; settings: S. cerevisiae cln2 rad14 strain, at 50.0 µM, active compounds read high
Outline: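 Strain: cln2 rad14 yeast, altered in cell cycle control and DNA damage repair. Read-out: growth inhibition vs vehicle.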

[5] = NCI Yeast Anticancer Drug Screen. Data for the bub3 strain (AID 167); settings: S. cerevisiae bub3 mutant strain, at 50.0 µM, active compounds read high
Outline: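 Steps: expose the mutant yeast strain to compound; grow alongside vehicle-treated cultures; measure growth; express inhibition against the vehicle cultures.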

[6] = NCI Yeast Anticancer Drug Screen. Data for the mlh1 rad18 strain (AID 175); settings: S. cerevisiae mlh1 rad18 strain growth inhibition; at 50.0 µM; active compounds read high
Outline: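 A repair-deficient yeast strain is exposed to test compound, and growth is scored relative to vehicle-treated controls.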

Measured: growth inhibition

COc1cc2oc3c(C)c(=O)cc4oc(-c5ccccc5)cc(c2c2c1CCC(c1ccccc1)O2)c43 (stereo unspecified)
inactive: [1] -23.6% | [2] -5.9% | [3] -20.1% | [4] 4.35% | [5] -20.2% | [6] -0.7%

O=C1O[C@@H]2C3COC(O)[C@](O)(O3)[C@@H]2/C1=C\c1ccc(O)cc1 (stereo partly specified)
inactive: [1] 20.1% | [2] 10.4% | [3] 8.4% | [4] 5.25% | [5] 8.45% | [6] 9.4%

O=C(Nc1cccc(Cl)c1)OC1C=CCC1 (stereo unspecified)
inactive: [1] 3.4% | [2] 1.75% | [3] 2.65% | [4] -20.1% | [5] -2.15% | [6] -15.5%

O=C(c1cccc(C(=O)N(c2ccccc2)c2ccccc2)n1)N(c1ccccc1)c1ccccc1
inactive: [1] -47.5% | [2] -11.2% | [3] -32.1% | [4] 15.6% | [5] -11.8% | [6] -1.8%

COC(=O)C(CC(=O)[C@H]1CC[C@H]2[C@@H]3CC[C@H]4C[C@@H](OC(C)=O)CC[C@]4(C)[C@H]3CC[C@]12C)OC(C)=O (stereo partly specified)
inactive: [1] 51.5% | [2] 40.9% | [3] 57.5% | [4] 53% | [5] -2.7% | [6] 44.2%

CCC1COC(Nc2cccc3c2CCCC3)=N1 (stereo unspecified)
inactive: [1] -0.05% | [2] -6.7% | [3] -8.75% | [4] -30.4% | [5] 17.7% | [6] 4.55%

Cc1cc(C)n(-c2ccncc2[N+](=O)[O-])n1
inactive: [1] 7.55% | [2] 17.9% | [3] -2.45% | [4] -13.8% | [5] 9.05% | [6] 0.2%

O=S(=O)(O)CCc1ccccc1
inactive: [1] 1.9% | [2] 9.15% | [3] -10.9% | [4] -7.5% | [5] -21.1% | [6] -26.5%

CCOc1c(N=Nc2ccccc2C)c(C)nn1C(N)=S
inactive: [1] 18.1% | [2] 0.7% | [3] 18.3% | [4] -24.6% | [5] 21.1% | [6] 23.1%

COn1c2ccccc2c2c1cc1ccccc1[n+]2[O-]
inactive: [1] -7.15% | [2] -5.95% | [3] -8.9% | [4] -52.5% | [5] -9.65% | [6] -13.4%

CC(C)NS(=O)(=O)c1ccc(Cl)cc1
inactive: [1] 11.6% | [2] 1.65% | [3] 12.4% | [4] 0.4% | [5] -1.1% | [6] 1.85%

CCCCC1(O)CC2CC1C(C)C2(C)C (stereo unspecified)
inactive: [1] 0.3% | [2] 7.75% | [3] -3.45% | [4] 22.1% | [5] 16.4% | [6] 2.5%

CSc1n[nH]c(NC(=O)c2ccccc2Br)n1
inactive: [1] 4.2% | [2] -0.9% | [3] 29.4% | [4] -19.6% | [5] 3.65% | [6] 30.5%

O=C(O)c1cc(/C=C/c2ccccc2)ccc1[N+](=O)[O-]
inactive: [1] -11.2% | [2] 25.5% | [3] 7.5% | [4] -33.6% | [5] -5.8% | [6] -3.1%

O=C(NCCCCCCNC(=O)c1cc(-c2ccccc2)nc2ccccc12)c1cc(-c2ccccc2)nc2ccccc12
inactive: [1] -33% | [2] -18% | [3] -42.6% | [4] -17.4% | [5] -27.3% | [6] -17.4%

C=CCN1C(C)(C)NC(=S)C1(C)C
inactive: [1] -20.8% | [2] -4.9% | [3] -1.7% | [4] -5% | [5] -6% | [6] -2.35%

O=C1CN(C(=O)Nc2ccccc2)c2ccccc2N1
inactive: [1] 26.6% | [2] -25.5% | [3] -8.3% | [4] 4.55% | [5] 7% | [6] -5.5%

Nc1nc(Cl)nc2c1ncn2C1CCC(CO)O1 (stereo unspecified)
inactive: [1] -21.2% | [2] 1.35% | [3] -7.9% | [4] 5.5% | [5] 4.15% | [6] 16.1%

O=[N+]([O-])c1ccc(/C=C/c2ccc([N+](=O)[O-])cc2S(=O)(=O)O)c(S(=O)(=O)O)c1
inactive: [1] 25.8% | [2] -9.6% | [3] 30.8% | [4] 5.45% | [5] 32.9% | [6] 32%

CNc1nc(SC)nc2[nH]ncc12
inactive: [1] 7.1% | [2] -9.2% | [3] 2.45% | [4] -3.2% | [5] 23% | [6] 2.05%

CO/N=C1\C(O)CC2C(C)(CCC3C2(C)CCC2(C)C4CC(C)(C)CCC4(C)CCC32C)C1C (stereo unspecified)
inactive: [1] 1.9% | [2] -3.8% | [3] -18.5% | [4] -14.1% | [5] -1.45% | [6] -5.85%
